# Compounds with a hit are over-represented: about 12% of the library has one in this group of screens.
# HP1b chromo inh: inhibitors of HP1-beta chromodomain binding to methylated histone tails; AlphaScreen HP1-beta / biotin-H3K9me3 peptide binding; Potency, µM (doses to about 114 µM), inactives show at the highest dose activity change, negative = inhibition, usual class: inhibitors; 390,000 compounds, 0.56% hits; AID 540317; further: nearly all actives have a fitted effect of over 70% in size
#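 Compound inhibition of the preformed complex between 50 nM HP1-beta and 50 nM biotinylated H3K9me3 peptide was read by AlphaScreen. Buffer was PBS pH 7.4 with 0.01% Tween-20. Incubations ran 30 min at room temperature, with 10 ug/mL donor/acceptor beads.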
# Sfp inh: inhibitors of Bacillus subtilis Sfp phosphopantetheinyl transferase | Q9F4F7 | Biochemical Sfp PPTase activity, qHTS | Potency, µM, for the others: largest response in the series, negative = inhibition, hits mostly inhibitors | 310,000 compounds, 3.5% hits;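 further: the enzyme is Sfp with the accession as filed and its product quenches rhodamine fluorescence; 0% = enzyme reaction without inhibitor and -100% = no enzyme wells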
#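 Compounds were incubated with enzyme (final 15 nM) for 15 min at room temperature before substrate addition started the reaction. Fluorescence at 525 nm excitation, 598 nm emission was recorded immediately and after 30 minutes.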
# BAZ2B block: blocks human BAZ2B | AlphaScreen BAZ2B-H3K14Ac peptide displacement | Potency, µM (highest dose often 114 µM), without a hit: at the top dose activity change, negative = inhibition, hits mostly inhibitors | 360,000 compounds, 4.4% hits | AID 504333; further: on the % scale 0 is the no-effect control and ±100 the full control effect; nearly all actives have a fitted effect of over 60% in size
#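 Compounds, titrated to a top concentration of 110 uM, were incubated 30 min at room temperature with preformed BAZ2B/acetyl-K14 H3 peptide complex (50 nM each). Proximity signal was measured by AlphaScreen after 20 min with beads.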
# JMJD2A Tudor: JMJD2A Tudor domain (human) inhibition; AlphaScreen JMJD2A-Tudor / H3K4me3 peptide binding; Potency, µM (highest dose often 114 µM), without a hit: at the top dose activity change, negative = inhibition, hits mostly inhibitors; 390,000 compounds, 4.4% hits; AID 504339; further: on the % scale 0 is the no-effect control and ±100 the full control effect; nearly all actives have a fitted effect of over 50% in size
# Target sequence (O75164 whole entry, looked up, the tested form may be a part): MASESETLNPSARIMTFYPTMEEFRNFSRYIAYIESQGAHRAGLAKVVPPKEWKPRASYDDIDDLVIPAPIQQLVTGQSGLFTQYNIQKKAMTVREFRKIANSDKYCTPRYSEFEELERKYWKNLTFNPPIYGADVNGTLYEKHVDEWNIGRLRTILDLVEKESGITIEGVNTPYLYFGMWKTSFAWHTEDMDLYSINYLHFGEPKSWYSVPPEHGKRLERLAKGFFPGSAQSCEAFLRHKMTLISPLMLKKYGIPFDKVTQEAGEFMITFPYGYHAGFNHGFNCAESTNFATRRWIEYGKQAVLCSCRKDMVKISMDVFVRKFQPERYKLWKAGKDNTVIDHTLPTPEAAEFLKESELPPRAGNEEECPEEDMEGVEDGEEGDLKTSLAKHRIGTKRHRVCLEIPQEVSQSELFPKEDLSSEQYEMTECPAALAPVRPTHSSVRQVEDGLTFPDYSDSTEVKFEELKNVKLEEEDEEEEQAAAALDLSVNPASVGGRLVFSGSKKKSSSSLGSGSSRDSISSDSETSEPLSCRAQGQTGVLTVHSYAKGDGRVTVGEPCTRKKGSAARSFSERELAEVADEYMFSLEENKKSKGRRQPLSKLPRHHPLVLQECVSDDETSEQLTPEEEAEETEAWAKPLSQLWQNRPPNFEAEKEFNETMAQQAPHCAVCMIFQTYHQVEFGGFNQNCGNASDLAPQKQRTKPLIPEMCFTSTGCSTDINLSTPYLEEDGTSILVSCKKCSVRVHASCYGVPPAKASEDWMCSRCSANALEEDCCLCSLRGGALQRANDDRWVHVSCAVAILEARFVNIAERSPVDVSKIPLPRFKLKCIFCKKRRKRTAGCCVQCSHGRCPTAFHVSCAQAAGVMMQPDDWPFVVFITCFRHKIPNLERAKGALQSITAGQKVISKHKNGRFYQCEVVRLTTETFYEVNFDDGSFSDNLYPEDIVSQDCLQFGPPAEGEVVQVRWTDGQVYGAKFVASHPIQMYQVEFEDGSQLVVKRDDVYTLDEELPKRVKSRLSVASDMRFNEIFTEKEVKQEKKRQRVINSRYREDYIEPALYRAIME
# G9a inh: blocks human histone lysine methyltransferase G9a | G9a H3K9 monomethylation, AlphaScreen, 2 h | Potency, µM (highest dose often 102 µM), inactives show top-dose activity, negative = inhibition, usual class: inhibitors | AID 504332 | 350,000 compounds, 8.8% hits | Q96KQ7; further: on the % scale 0 is the no-effect control and ±100 the full control effect; nearly all actives have a fitted effect of over 75% in size
#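 Readings reflect AlphaScreen signal from monomethyl-H3K9 antibody detection. HMT at 20 nM; substrate b-H3K9 500 nM; cofactor SAM 20 uM; 2 h RT reaction; compounds tested as titrations in qHTS with 15 min preincubation.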
# * marks the source's active call; other numbers are inactive results; ? = inconclusive; . = no result shown; ! = a repeat was not active; [ ] = dose if it differs, or a comment. The call rests on the fitted dose curve; in most records, active means well fitted curve in the direction sought with a large enough effect; inconclusive means small, poorly fitted or top-dose-only effect, or another doubt; inactive means no such curve, though single readings can be large; an effect the other way counts as inactive or inconclusive. Potency means the concentration at half of the fitted maximal effect.
SMILES,HP1b chromo inh,Sfp inh,BAZ2B block,JMJD2A Tudor,G9a inh
COc1ccc(CCC(=O)Nc2ccc(C)c(S(=O)(=O)N(C)C)c2)cc1OC,24%,-4%,6%,-16%,8%[59 µM]
Brc1ccccc1OCCN1CCCC1,79µM*,.,.,20µM*,.
CN(C)/C=C(\C#N)C(=O)Nc1ccc(F)cc1,6%,18%,2%,-1%,28%[0.501 µM]
O=C1c2cccc(O)c2C(=O)c2c(O)cccc21,.,28µM*!,?,.,7.9µM*
Cc1ccc(Cl)cc1NC(=O)CN1C(=O)COc2ccc(S(=O)(=O)N3CCOCC3)cc21,14%,16%,-4%,6%,14%[59 µM]
c1ccc(COc2ccccc2CNC2CCCC2)cc1,19%,-4%,-10%,-18%,-16%
Clc1ccc(-c2nnc(COc3ncnc4ccccc34)o2)cc1,11%,3%,-8%,-9%,-2%
Cc1ccc(C(=O)Nc2cc(Cl)ccc2-n2cncn2)o1,30%,.,0%,-13%,8.9µM*
CCN(CC)c1ccc(/C=C(/C#N)C(=O)NC(C)C)o1,-11%,8%,-28%,?,?
CC(C)C(=O)N(Cc1ccc2c(c1)OCO2)Cc1ccccn1,2%,-16%,?,56µM*,40µM*
Cc1nc(NC(=O)c2ccccc2)sc1-c1csc(Nc2cccc(Cl)c2)n1,.,2%,?,.,50µM*
COc1cccc(/C=N/n2c(-c3n[nH]c4c3CCC4)n[nH]c2=S)c1OC,?,?,-16%,3.2µM*,2.5µM*
COc1ccc(CCN2C(=O)C=CC2=O)cc1OC,?,.,.,32µM*,.
Cc1ccc(NC(=O)COc2coc(CN3CCc4ccccc43)cc2=O)cc1Cl,-35%,.,50µM*,45µM*,-26%
O=C(NCc1ccccn1)c1nc(-c2cccs2)no1,12%,6%,2%,-27%,28µM*
O=C(O)c1ccccc1C(=O)Nc1cc(C(F)(F)F)ccc1N1CCCC1,?,-1%,-32%,?,-8%
COc1ccc(OC)c2sc(N(CCN(C)C)C(=O)/C=C/c3cccs3)nc12,8%[57 µM],-17%,-25%,?,.
Cc1ccc(CN2CCN(C(=O)c3ccco3)CC2)cc1,15%,-3%,-1%,-19%,11%[59 µM]
Cn1c(N)c(C(=O)COC(=O)CSc2cccc3cccc(Cl)c23)c(=O)n(C)c1=O,-11%,12%,?,50µM*,.
CC(C)(C)OC(=O)N[C@@H](Cc1ccccc1)C(=O)NCC1CCC(C(=O)N[C@@H](CC(=O)O)C(=O)O)CC1 (some centres not stated),29%,9%,?,-12%,-4%
O=C(O)c1cccnc1C(=O)N1CCc2c([nH]c3ccccc23)C1C(F)(F)F (configuration not stated),3%,-17%,-38%,?,56µM*
CC1CCN(CC(=O)Nc2ccc(S(=O)(=O)N3CCC(C)CC3)cc2)CC1,?,-25%,?,0.79µM*,.
Cn1c(=O)c2c(nc(SCC(=O)O)n2Cc2cccc(C(F)(F)F)c2)n(C)c1=O,47%,6%,5%,-27%,14µM*
COc1ccc(C2C=C(c3ccc(Br)s3)Nc3ncnn32)cc1OC (configuration not stated),.,56µM*,?,.,11µM*
Cc1noc(C)c1C(=O)OCC(=O)NCCc1ccc(S(N)(=O)=O)cc1,24%,.,.,-1%,.
SMILES,HP1b chromo inh,Sfp inh,BAZ2B block,JMJD2A Tudor,G9a inh
COc1cccc(/C=N/NC(=O)c2cnccn2)c1OC,18%,3%,-4%,20µM*,7%
CCCCn1c(N)c(N(CC(C)C)C(=O)c2cccc(S(=O)(=O)N(CC)c3ccccc3)c2)c(=O)[nH]c1=O,-3%,.,.,-12%,.
O=C(NNC(=S)Nc1ccccc1)c1ccc2ncccc2c1,10%,-11%,10%,-21%,28µM*
CC(C)Oc1ccc(CNC(=O)c2ccc3c(c2)N(C)CCS3)cc1,-11%,5%,?,?,56µM*
CC(Nn1cnnc1)c1cc(Cl)ccc1O (configuration not stated),29%,21%,-13%,-10%,-4%
COc1ccc(CC(=O)Nc2cc(S(=O)(=O)N3CCOCC3)ccc2N2CCOCC2)cc1,14%,26%,-19%,-6%,-2%
S=c1nc(C2CCCCC2)n(-c2ccccc2)[nH]1,38%,20%,-25%,16µM*,3.5µM*
C#CCOCCOCCOCCNc1nc(N2CCOCC2)nc(N2CCN(C(=O)[C@H](CO)n3cc([C@@H](N)C(C)C)nn3)CC2)n1,37%,.,.,-11%,.
CC[C@@H]1/C=C(\C)C[C@H](C)C[C@H](OC)[C@H]2O[C@@](O)(C(=O)C(=O)N3CCCC[C@H]3C(=O)O[C@H](/C(C)=C/[C@@H]3CC[C@@H](O)[C@H](OC)C3)[C@H](C)[C@@H](O)CC1=O)[C@H](C)C[C@@H]2OC,.,-10%,.,.,?
Cn1c(SCC(=O)c2ccccc2)nnc1-c1ccncc1,32%,24%,2%,-20%,20%[59 µM]
Cn1ncc(SCc2ccccc2)c(Cl)c1=O,16%,6%,5%,-12%,34%
COC(=O)CSC1=C(C#N)C(c2ccccc2)CC(=O)N1 (configuration not stated),31%,?,5%,-11%,-9%[12.7 µM]
Cc1cc(C)c(NC(=O)COC(=O)CSc2ccc(Br)cc2C)c(C)c1,7%,-5%,2%,-20%,3%[59 µM]
c1ccc(Nc2nc(NCC3CCCO3)c3ccccc3n2)cc1 (configuration not stated),33%,?,-39%,-25%,-38%
Cc1cc(NCCCn2ccnc2)n2nc(-c3ccc(Cl)cc3)cc2n1,4%,-15%,45µM*,?,.
CCOC(=O)c1c(C)[nH]c(C2=NNC(=Nc3ccc(OCC)cc3)SC2)c1C,?,79µM*,50µM*,56µM*,?
COc1ccc(CNc2ccc(Cl)cc2)cc1Cn1ccnc1,?,14%,25µM*,50µM*,35µM*
CC(C)(C)c1n[nH]c2c1CCCC2,-6%,18%,-7%,89µM*,5%
O=C(Nc1ccc(Cl)cc1)c1cccc(N2C(=O)C3C4CCC(C4)C3C2=O)c1 (configuration not stated),4%,6%,-38%,-21%,-6%[59 µM]
COc1ccc(-c2cc(=O)n(-c3ccc([N+](=O)[O-])cc3)[nH]2)cc1,?,-12%,40µM*,56µM*,10µM*
O=C(NCCCN1CCCC1)c1ccc2c(c1)N(Cc1ccccc1F)C(=O)c1ccccc1S2(=O)=O,20%,-1%,-23%,-17%,?
CCOC(=O)CCCCC(=O)c1[nH]c(=O)[nH]c1CN1CCOCC1,-37%,8%,16µM*,35µM*,?
CC(Nc1cccc([N+](=O)[O-])c1)C(=O)Nc1ccc(S(=O)(=O)N2CCCC2)cc1 (configuration not stated),3%,.,-9%,-32%,50µM*
Cc1ccccc1NC(=S)N(Cc1ccco1)C(C)c1ccccn1 (configuration not stated),15%,79µM*,-1%,-21%,0%

# High-throughput results as filed in PubChem.
